Source: PubChem BioAssay (several laboratories)
This is a sample that favours compounds with a hit; in the whole collection about 1.2% have one here.
Efflux pump mplx – inhibitors of Candida antifungal efflux pumps expressed in yeast; S. cerevisiae Candida pump triplex, Nile Red efflux; inhibition, % at 10 µM; hit rate 0.44% among 330,000; AID 485275;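 active = plate passing quality check with inhibition over a set limit, or well fluorescence over plate mean plus 4 SD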;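 also: Nile Red retained in pooled yeast measured as flow cytometry median fluorescence; 0% = buffer negative control and 100% = Enniatin B positive control; higher means more Nile Red kept so more efflux inhibition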
LRH-1 inv ag – inverse agonists of human LRH-1 (NR5A2). O00482. HEK293T StAR-luciferase reporter, LRH-1 transfected, 24 h. inhibition, % at 3.6 µM. hit rate 0.13% among 360,000;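 active = inhibition above the mean inhibition of all tested compounds plus 3 SD, cut at about 73% in these data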;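 also: 0% = DMSO wells and 100% = reporter-only cells lacking LRH-1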
NCOA1 inh – inhibits human SRC1 coactivator; inhibition, % at 3.6 µM; Q15788; HEK293 GAL4-SRC1 luciferase reporter, luminescence; AID 588354; hit rate 0.12% among 360,000;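 active = inhibition above the campaign mean plus 3 SD, with each screening campaign given its own cutoff, cut at about 60% in these data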;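 also: 0% = DMSO treated cells and 100% = gossypol at 36 µM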
NR2F2 inh – NR2F2 (human) inhibition, primary screen | hit rate 0.7% among 370,000 | inhibition, % at 8.6 µM | P24468 | HEK293T NGFI-A luciferase reporter, luminescence;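 active = inhibition above a per-plate cutoff, mean inhibition of test wells between control levels plus 3 SD, cut at about 38% in these data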;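 also: cells cotransfected with COUP-TFII expression vector driving the NGFI-A reporter; 0% = median of COUP-TF2 test wells and 100% = reporter-only cells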
SRC2 inh – inhibits human steroid receptor coactivator 2; Q15596; HEK293 GAL4-SRC2 luciferase reporter, luminescence; inhibition, % at 9 µM; hit rate 0.17% among 370,000;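 active = inhibition above the mean inhibition of all tested compounds plus 3 SD, set per campaign, cut at about 52% in these data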;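 also: 0% = DMSO treated cells and 100% = cells given Gossypol at 36 µM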
NCOA3 inh – inhibitors of human steroid receptor coactivator 3 (SRC3). inhibition, % at 3.6 µM. HEK293 GAL4-SRC3 luciferase reporter, luminescence. hit rate 0.17% among 360,000. Q9Y6Q9. AID 588352;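 active = inhibition above a per-campaign cutoff, the mean of all compounds plus 3 SD, cut at about 60% in these data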;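 also: 0% = DMSO-treated cells and 100% = gossypol-treated cells at 36 µM; higher means less SRC3-driven luciferase light from the GAL4 reporter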
Starred values were filed as active, the others as inactive; / = not tested or not shown.

SMILES	Efflux pump mplx	LRH-1 inv ag	NCOA1 inh	NR2F2 inh	SRC2 inh	NCOA3 inh
Brc1ccc(-c2cn3c(n2)SCC3)cc1	0	-119	-122	-57	-45	-80
C[C@H]1CN([C@@H](C)CO)C(=O)CCCn2cc(nn2)CO[C@@H]1CN(C)C(=O)Nc1cccc(F)c1	/	-14	-1	-10	5	10
CCN1CCN(c2cc(-c3ccccc3)nc3cc(-c4cccc(F)c4)nn23)CC1	1.3*	32	-34	-4	15	12
CCN1/C(=C/C=C/C=C/c2sc3ccccc3[n+]2CC)Sc2ccccc21	0.8*	/	/	/	/	/
O=S(=O)(c1ccc(-c2csc(=Nc3ccccc3)n2CCCN2CCOCC2)cc1)N1CCOCC1	0	11	-16	-7	14	-9
O=C(O)COc1ccccc1/C=N/NC(=O)CSc1nc2ccccc2s1	0	4	-5	15	1	13
NC(=S)NN=Cc1nccc2c(N)cccc12	/	29	74*	-17	-22	62*
CC(=O)c1ccc(Oc2ncnc(N)c2[N+](=O)[O-])cc1	0	-4	-4	-23	5	15
COc1cc(CNc2ccc(O)cc2)cc(Br)c1OCc1ccccc1F	0	8	12	/	/	27
CC(C)NS(=O)(=O)c1ccc(OCC(=O)N2CCN(c3ccccc3)CC2)cc1	0	-9	-6	15	5	7
Cc1nc2ccc(NS(=O)(=O)c3ccc4c(c3)OCCO4)cc2s1	0	41	17	65*	25	13
NC(=O)c1cc2ccncc2c2ccccc12	0	42	82*	37	56*	65*
CC(=O)Nc1ccc(NC(=O)c2ccc(-c3ccnn3C)c3ccoc23)cc1	/	9	-1	7	53*	-10
CN(Cc1cnn(C)c1)Cc1nc(-c2ccc(Cl)cc2)no1	0	12	-53	-25	-48	-17
COc1cccc(/C=C2/SC(=S)N(CCCC(=O)Nc3ccc(O)cc3)C2=O)c1	0	34	13	32	53*	29
O=C(NC1CCCCC1)C(c1cccnc1)N(C(=O)CCl)c1ccc(F)cc1 (centres undefined)	0	38	54	14	50	69*
O=C(NCc1cccnc1)c1ccc(COc2ccccc2Br)cc1	0	15	-2	2	15	-8
CN(C)c1ccc(/C=C/c2ccc3ccccc3[n+]2C)cc1	29*	97*	63*	72*	10	70*
N/C(=N\OC(=O)c1cccc(F)c1)c1ccccn1	0	-114	-120	-16	-6	-68
CC(=O)NCCOc1nc(N2CCCCC2)nc(N2CCCCC2)n1	0	9	-1	5	35	-47
O=C(N/N=C/c1ccc(O)cc1O)c1ccc(CN2C(=O)c3cccc4cccc2c34)cc1	0	65	45	-17	37	68*
CCc1ccc(/C=C2\SC(=S)N(CCCC(=O)NC3=NCCS3)C2=O)cc1	/	2	11	21	55*	13
O=c1c2ccccc2nnn1Cc1cccc2ccccc12	0	6	-44	0	3	-1
Cn1cnnc1Sc1nc([N+](=O)[O-])nn1C	0	-12	13	-2	8	9
CN(Cc1cnc2nc(N)nc(N)c2n1)c1ccc(C(=O)NC(CCC(=O)O)C(=O)O)cc1 (centres undefined)	/	79*	78*	-6	4	83*
SMILES	Efflux pump mplx	LRH-1 inv ag	NCOA1 inh	NR2F2 inh	SRC2 inh	NCOA3 inh
CC(C)=C1C2CCC1C1C(=O)N(c3nc(-c4ccc(F)cc4)c(C)s3)C(=O)C21 (centres undefined)	0	11	5	-10	8	25
CN(c1ccccc1)S(=O)(=O)c1ccc(NC(=O)c2ccc(-c3ccccc3)cc2)cc1	-6	5	-9	13	15	20
CC(NS(=O)(=O)c1c(N)n(C)c(=O)n(C)c1=O)c1ccccc1 (centres undefined)	0	-13	-27	0	2	5
CCN1CCN(Cc2ccc(NC(=O)c3ccc(C)c(NC(=O)c4ccc5n[nH]nc5c4)c3)cc2C(F)(F)F)CC1	0	-6	3	8	-8	-7
O=C(CN(Cc1ccc(Br)cc1)S(=O)(=O)c1ccccc1)NCc1cccnc1	0	5	20	10	0	16
N=c1c2c(-c3ccccc3)c(-c3ccccc3)n(Cc3ccco3)c2ncn1CCO	0	43	41	-4	-62	63*
c1ccc(CN2CCN(c3ncnc4c3[nH]c3ccccc34)CC2)cc1	0	37	-1	74*	20	35
COc1ccccc1NS(=O)(=O)c1cc(NC(=O)c2ccc3ccccc3n2)ccc1Cl	0	22	-4	0	-32	15
CNc1ccc2ncc(-c3cccc(C(=O)N(C)C)c3)n2n1	/	14	69*	19	56*	58
CN(C)c1ccc(/C=C/c2ccc3c4ccccc4ccc3[n+]2-c2ccccc2)cc1	/	91*	71*	85*	-25	77*
COc1ccc(/C=N\NC(=O)CNC(=O)C2COc3ccccc3O2)cc1[N+](=O)[O-] (centres undefined)	0	-6	-12	-27	8	6
COc1ccc(N2CCN(C(=O)CN3CCN(c4nc(-c5ccc(F)cc5)cs4)CC3)CC2)cc1	0	1	-16	21	-26	10
Cc1ccc(O)c(N=Nc2nccs2)c1	0	83*	73*	-62	23	64*
CS(=O)(=O)c1ccc(Sc2nc3ccccc3s2)c([N+](=O)[O-])c1	0	20	11	/	/	73*
Cc1cc(C)cc(OCCNS(=O)(=O)c2cccs2)c1	1	21	3	26	-13	17
CCN(CC)S(=O)(=O)c1ccc(N/N=C/c2ccc(O)cc2O)nc1	0	40	46	-40	31	68*
COc1cccc(C(=O)N2CCN(Cc3ccccc3C(F)(F)F)CC2)c1	0	-4	0	6	21	10
Cc1cc([N+](=O)[O-])nn1Cc1ccc(C(=O)N/N=C/c2ccc(O)cc2O)cc1	1	67	56	-3	17	77*
NC1=NC[C@@H](CC2CCCCC2)N1CCc1cc(C(F)(F)F)cc(C(F)(F)F)c1	0	5	21	/	/	13
